Assay [1] is described as follows: AP1 Signaling Pathway (AID 357; active = well fitted curve in either direction with a large enough effect, not every such curve was filed as active;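 note: ME-180 reporter cells stimulated with EGF at its EC50 level; % is set by controls: 0 for no effect and ±100 for the full control effect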). The conditions noted are these: ME-180 AP-1-bla reporter, EGF-induced, beta-lactamase ratio, 5 h; at 7.69 µM (top of the series) unless noted. The essentials: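 Beta-lactamase reporter under AP-1 response element, ME-180 background. Stimulus: EC50 EGF. Compound exposure 5 h, 37 °C. Detection: CCF4, 2.5 h RT, 460/530 nm. Values: AC50 from titration.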

The target in assay [2] is Cytochrome P450 1A2 (Homo sapiens) (UniProt P05177). Nature of the assay: p450-cyp1a2 (AID 410).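 For activity change, negative = inhibition: -100% = full effect of reference inhibitor.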 Note: potency is the fitted concentration of half-maximal effect. In short, it runs like this: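 Luminescent demethylation readout: Luciferin-ME (100uM, equal to Km) turned over by 20nM CYP1A2 for 60 min at room temperature after NADPH regeneration addition, following 10 min compound preincubation. Normalization used 57 uM furafylline as full inhibition.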
Chain of Cytochrome P450 1A2 (Homo sapiens) (P05177 whole entry, looked up): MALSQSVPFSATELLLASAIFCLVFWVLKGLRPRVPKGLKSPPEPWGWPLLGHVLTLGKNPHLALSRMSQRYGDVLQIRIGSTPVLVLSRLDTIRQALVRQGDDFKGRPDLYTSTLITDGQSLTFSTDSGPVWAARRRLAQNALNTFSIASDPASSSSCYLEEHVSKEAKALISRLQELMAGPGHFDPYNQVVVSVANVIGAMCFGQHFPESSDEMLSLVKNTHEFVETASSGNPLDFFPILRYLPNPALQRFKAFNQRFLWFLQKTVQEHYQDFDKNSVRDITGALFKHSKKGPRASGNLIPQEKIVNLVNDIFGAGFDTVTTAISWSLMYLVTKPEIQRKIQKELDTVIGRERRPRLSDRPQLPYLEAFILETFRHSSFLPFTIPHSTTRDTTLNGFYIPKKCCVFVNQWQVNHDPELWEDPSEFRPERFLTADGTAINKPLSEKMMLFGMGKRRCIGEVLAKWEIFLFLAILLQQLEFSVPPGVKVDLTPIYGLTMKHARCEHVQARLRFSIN

A short description of assay [3]: Stat Signaling Pathway (AID 446; active = well fitted curve in either direction with a large enough effect, not every such curve was filed as active;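 note: ME-180 cervical cancer cells given 40 pM IL-6 alongside compound; SIE-controlled beta-lactamase reporter measured as 460/530 nm FRET emission ratio; % is set by controls: 0 for no effect and ±100 for the full control effect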). Particulars: ME-180 (cervical carcinoma) SIE beta-lactamase reporter, IL-6 stimulated, 5 h; at 7.69 µM (top of the series) unless noted. In short, it runs like this:
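Compound effects on IL-6-induced STAT reporter activity were measured in ME-180 cells. After overnight culture, cells were co-treated with 40 pM IL-6 for 5 hrs before beta-lactamase substrate loading at room temperature.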

In assay [4] the target is Glucocorticoid receptor (Homo sapiens) (UniProt P04150). As to the kind of experiment: GR-EFC Redistribution (AID 451). Note: potency is the fitted concentration of half-maximal effect. The conditions noted are these: CHO-K1 GR-EFC translocation, beta-gal luminescence, 2 h. The essentials: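 Translocation of GR-ED fusion to nuclear EA restores b-gal, read by luminescence after 1 h room-temperature detection. Engineered CHO-K1 biosensor cells, 1,000/well, exposed 2 h at 37 C to titrations up to 46 uM final.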
Chain of Glucocorticoid receptor (Homo sapiens) (P04150 whole entry, looked up, the tested form may be a part): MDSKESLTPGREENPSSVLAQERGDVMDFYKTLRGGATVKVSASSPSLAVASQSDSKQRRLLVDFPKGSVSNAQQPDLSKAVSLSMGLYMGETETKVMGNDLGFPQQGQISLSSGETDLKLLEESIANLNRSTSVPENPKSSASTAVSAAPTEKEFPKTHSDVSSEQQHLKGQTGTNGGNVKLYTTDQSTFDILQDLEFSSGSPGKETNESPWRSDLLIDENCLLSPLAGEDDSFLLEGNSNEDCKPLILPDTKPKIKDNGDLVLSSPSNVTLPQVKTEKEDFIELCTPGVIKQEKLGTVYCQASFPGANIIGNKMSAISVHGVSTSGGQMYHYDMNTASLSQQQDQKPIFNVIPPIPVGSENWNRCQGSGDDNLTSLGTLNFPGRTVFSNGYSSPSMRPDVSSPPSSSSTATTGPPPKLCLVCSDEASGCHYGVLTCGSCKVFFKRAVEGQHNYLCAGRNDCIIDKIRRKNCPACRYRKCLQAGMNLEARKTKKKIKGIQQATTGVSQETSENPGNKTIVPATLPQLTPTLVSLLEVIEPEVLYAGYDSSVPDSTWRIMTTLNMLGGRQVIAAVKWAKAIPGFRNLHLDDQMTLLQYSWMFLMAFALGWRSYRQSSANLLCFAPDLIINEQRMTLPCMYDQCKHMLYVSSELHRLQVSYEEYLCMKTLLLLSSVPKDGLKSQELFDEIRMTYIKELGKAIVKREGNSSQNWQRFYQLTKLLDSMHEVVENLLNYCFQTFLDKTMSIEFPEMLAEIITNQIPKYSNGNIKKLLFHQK

Assay [5] can be described thus: qHTS Assay for Lipid Storage Modulators (AID 1519). Particulars: Drosophila S3 cells, BODIPY lipid droplet/cell ratio, laser cytometry, cells loaded with oleic acid; for activity change, negative = inhibition: at 57.5 µM (top of the series). The essentials:
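Cells seeded at 5,000 per well were treated with compounds over a concentration series and loaded with oleic acid (400 uM, as added). Lipid droplet fluorescence (488 nm excitation, 500-530 nm channel) was read by laser-scanning cytometry and normalized to 20 uM Triacsin C.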
In general terms: qHTS replaces the single test concentration by a dilution series.

Assay [6] is described as follows: Primary qHTS for small molecule stabilizers of the endoplasmic reticulum resident proteome: Secreted ER Calcium Modulated Protein (SERCaMP) assay (AID 1508630; active = well fitted curve in the direction sought with a large enough effect; an effect the other way counts as inactive or inconclusive; note: % is set by controls: 0 for no effect and ±100 for the full control effect). In short, it runs like this:
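The SH-SY5Y reporter protocol was run at 3 concentrations up to 38.3 uM (primary) or 11 concentrations (follow-up): 16 h compound, 100 nM thapsigargin for 4 h, then extracellular luciferase luminescence.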

Assay [7] is described as follows: NFAT Signaling Pathway (AID 444; active = well fitted curve in either direction with a large enough effect, not every such curve was filed as active;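 note: carbachol stimulus at about its EC50 of 1 µM final; % is set by controls: 0 for no effect and ±100 for the full control effect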). Particulars: Jurkat NFAT-bla M1, carbachol, beta-lactamase ratio, 5 h; at 7.69 µM (top of the series) unless noted. The essentials:
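Read-out: CCF4 FRET ratio (460 nm/530 nm) after 1 h RT dye loading, used for %activity and AC50 from titration series. Cells: Jurkat NFAT-β-lactamase/M1 line, treated with compound plus 1 uM carbachol for 5 h, 37 °C.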

For assay [8], the target named is Glucocorticoid receptor (Homo sapiens) (UniProt P04150). As to the kind of experiment: GR-GFP Redistribution (AID 450;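 active = compounds whose dose series gives a full or clear partial fitted curve of increased nuclear translocation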; note: potency is the fitted concentration of half-maximal effect). The conditions noted are these: U2OS GR-GFP nuclear translocation, laser cytometry, 2 h.
The target of assay [9] is Mitogen-activated protein kinase 10 (Mus musculus) (UniProt Q61831). As to the kind of experiment: JNK3 AlphaScreen Assay (AID 530; active = well fitted curve in either direction with a large enough effect, not every such curve was filed as active). In short, it runs like this:
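qHTS titrations with 15 min compound pre-incubation before adding ATP (10 uM final). Read-out: AlphaScreen of Ser73-phosphorylated biotin-GST-cJun using HepG2 lysate JNK3 activated by IL-1β and TNFα.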

Assay [10] has as its target 3',5'-cyclic-AMP phosphodiesterase 4B (Homo sapiens) (UniProt Q07343). Nature of the assay: qHTS Assay for Inhibitors of PDE-IV (AID 607; active = well fitted activation curve with a large enough effect in the main read-out, with a control signal flat, not every such curve was filed as active; note: % of control where 0% means no effect). The essentials: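 ACTOne HEK293 cells carry a modified cAMP-gated CNG channel and express endogenous PDE4; plated 1000 cells/well, compounds up to 22.9 uM final. Membrane-potential dye fluorescence (ex 535/em 590) was read; parental cells received 10 uM forskolin + 100 uM RO 20-1724.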

Assay [11] addresses Cytochrome P450 3A4 (Homo sapiens) (UniProt P08684). As to the kind of experiment: qHTS Assay for Inhibitors and Substrates of Cytochrome P450 3A4 (AID 884; active = well fitted curve in the direction sought with a large enough effect; an effect the other way counts as inactive or inconclusive; note: potency is the fitted concentration of half-maximal effect; nearly all actives have a fitted effect of over 50% in size). The essentials: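 Luminescent readout of luciferin produced by CYP3A4 (20 nM) dealkylation of Luciferin-PPXE, 25 uM (its KM). NADPH-driven reaction ran 60 min at RT after 10 min compound preincubation; data scaled to 57 uM ketoconazole as 100% inhibition.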

Assay [12] has the same target. Nature of the assay: qHTS Assay for Activators of Cytochrome P450 3A4 (AID 885; active = well fitted curve in the direction sought with a large enough effect; an effect the other way counts as inactive or inconclusive; note: nearly all actives have a fitted effect of over 65% in size). The essentials: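 CYP3A4 activity: Luciferin-PPXE O-dealkylation, 25uM substrate, 200mM KPO4, RT throughout. Read-out is luciferase luminescence; higher values reflect activation.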
Assay [13] deals with Lysosomal acid glucosylceramidase (Homo sapiens) (UniProt P04062). As to the kind of experiment: Glucocerebrosidase-p2 (AID 348; in the data active = potency below about 10 µM; note: potency is the fitted concentration of half-maximal effect). The conditions noted are these: purified GBA, blue fluorogenic substrate, 40 min. The essentials:
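Normal human glucocerebrosidase (0.2 nM) with blue fluorogenic substrate (80 uM final) in citrate/phosphate pH 5.9 with 10mM sodium taurocholate, 0.01% tween-20; 40 min RT, NaOH/glycine stop; fluorescence Ex 365/Em 440; AC50 from a titration from 0.6 nM upwards.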

Assay [14] concerns the target Ubiquitin carboxyl-terminal hydrolase 1 (Homo sapiens) (UniProt O94782). As to the kind of experiment: Inhibitors of USP1/UAF1: Pilot qHTS (AID 504865; active = well fitted curve in the direction sought with a large enough effect; an effect the other way counts as inactive or inconclusive;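 note: rhodamine fluorescence freed from ubiquitin-rhodamine substrate followed over time; top concentration of the series differs between compounds; % is set by controls: 0 for no effect and ±100 for the full control effect; nearly all actives have a fitted effect of over 35% in size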). In short, it runs like this:
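Deubiquitinase activity followed as kinetic rhodamine fluorescence release from 150 nM Ub-Rho. 1 nM USP1/UAF1 with compound, after 15 min room-temperature preincubation, in HEPES pH 7.8 buffer containing TCEP, EDTA, BSA and Tween-20.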

Assay [15] can be described thus: Confirmation and Secondary Assay for Modulators of Hemoglobin Beta Chain Splicing at IVS2 654 locus (AID 910; active = well fitted curve in the direction sought with a large enough effect; an effect the other way counts as inactive or inconclusive;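 note: HeLa cells stably carrying EGFP split by mutant beta-globin IVS2-654 intron; per-well total GFP intensity by laser scanning cytometry after 2-day treatment; % of control where 0% means no effect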). The essentials:
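Readout: per-well total peak green fluorescence (488 nm ex, 500–520 nm em) from objects 5–250 µm, reflecting correct splicing of an EGFP-654 reporter. Compounds were applied for 2 days at 37 °C to overnight-plated HeLa EGFP-654 cells; controls were DMSO and 500 nM IVS2-654 PNA.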

Setting [16] is: measured here: cell count channel max response.
Where [17] appears, read: measured here: lipid channel max response.

SMILES strings stand for the structures. Records with an inconclusive call do not appear. Calls of active or inactive are those of the source. Unless noted, calls come from the whole dose curve. Where only a bound is given, the exact number is not on record here.

Chain of Cytochrome P450 3A4 (Homo sapiens) (P08684 whole entry, looked up): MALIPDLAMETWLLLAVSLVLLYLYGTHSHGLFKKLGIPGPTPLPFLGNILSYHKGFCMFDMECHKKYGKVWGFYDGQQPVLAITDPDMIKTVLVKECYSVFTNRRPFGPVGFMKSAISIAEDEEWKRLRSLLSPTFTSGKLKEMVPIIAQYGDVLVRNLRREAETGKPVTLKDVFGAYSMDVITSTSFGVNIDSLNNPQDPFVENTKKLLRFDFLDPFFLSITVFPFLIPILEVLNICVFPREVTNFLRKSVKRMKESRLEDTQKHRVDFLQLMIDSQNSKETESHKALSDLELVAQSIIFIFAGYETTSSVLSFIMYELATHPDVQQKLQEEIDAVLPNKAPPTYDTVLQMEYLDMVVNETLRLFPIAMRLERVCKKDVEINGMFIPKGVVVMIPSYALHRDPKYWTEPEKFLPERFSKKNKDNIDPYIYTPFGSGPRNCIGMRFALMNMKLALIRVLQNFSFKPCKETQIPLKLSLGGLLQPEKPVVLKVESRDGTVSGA
Chain of 3',5'-cyclic-AMP phosphodiesterase 4B (Homo sapiens) (Q07343 whole entry, looked up): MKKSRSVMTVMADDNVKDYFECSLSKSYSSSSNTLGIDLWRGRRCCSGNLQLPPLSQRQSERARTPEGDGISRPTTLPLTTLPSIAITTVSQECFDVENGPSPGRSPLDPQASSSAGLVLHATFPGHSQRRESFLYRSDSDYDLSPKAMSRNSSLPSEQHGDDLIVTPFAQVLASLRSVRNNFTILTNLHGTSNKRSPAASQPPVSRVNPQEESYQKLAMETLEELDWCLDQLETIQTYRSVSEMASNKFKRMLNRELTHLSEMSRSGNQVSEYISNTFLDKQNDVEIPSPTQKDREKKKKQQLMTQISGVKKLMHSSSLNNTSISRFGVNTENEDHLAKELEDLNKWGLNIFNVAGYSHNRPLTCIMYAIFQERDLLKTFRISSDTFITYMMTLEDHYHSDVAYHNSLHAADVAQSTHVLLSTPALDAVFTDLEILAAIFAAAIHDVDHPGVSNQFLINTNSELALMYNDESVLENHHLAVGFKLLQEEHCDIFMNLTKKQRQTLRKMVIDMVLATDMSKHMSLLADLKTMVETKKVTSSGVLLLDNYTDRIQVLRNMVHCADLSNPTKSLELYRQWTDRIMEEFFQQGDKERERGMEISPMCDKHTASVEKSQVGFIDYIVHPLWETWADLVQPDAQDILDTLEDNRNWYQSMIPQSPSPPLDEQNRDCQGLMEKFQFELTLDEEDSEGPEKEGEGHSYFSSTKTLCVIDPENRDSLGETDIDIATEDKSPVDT
Chain of Ubiquitin carboxyl-terminal hydrolase 1 (Homo sapiens) (O94782 whole entry, looked up): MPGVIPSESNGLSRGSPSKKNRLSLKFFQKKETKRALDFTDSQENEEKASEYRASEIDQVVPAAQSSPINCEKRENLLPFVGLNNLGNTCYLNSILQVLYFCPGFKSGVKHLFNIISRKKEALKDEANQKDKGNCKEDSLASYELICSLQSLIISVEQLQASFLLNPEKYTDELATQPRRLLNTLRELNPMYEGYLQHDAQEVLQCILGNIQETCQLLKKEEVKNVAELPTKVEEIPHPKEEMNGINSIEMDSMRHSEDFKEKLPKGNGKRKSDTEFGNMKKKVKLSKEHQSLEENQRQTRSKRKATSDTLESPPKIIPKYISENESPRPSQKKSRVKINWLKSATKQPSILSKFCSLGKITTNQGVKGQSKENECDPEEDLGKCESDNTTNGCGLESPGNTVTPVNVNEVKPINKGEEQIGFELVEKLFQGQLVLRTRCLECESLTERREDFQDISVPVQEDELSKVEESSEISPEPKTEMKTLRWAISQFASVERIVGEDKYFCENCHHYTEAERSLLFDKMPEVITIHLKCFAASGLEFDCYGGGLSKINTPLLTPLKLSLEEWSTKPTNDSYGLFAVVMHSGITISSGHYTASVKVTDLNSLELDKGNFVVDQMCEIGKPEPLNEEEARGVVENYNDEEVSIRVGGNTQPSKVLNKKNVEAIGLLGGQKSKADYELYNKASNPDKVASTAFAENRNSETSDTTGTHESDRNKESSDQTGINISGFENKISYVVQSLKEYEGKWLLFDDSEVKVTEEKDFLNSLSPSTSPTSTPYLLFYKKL
Chain of Lysosomal acid glucosylceramidase (Homo sapiens) (P04062 whole entry, looked up): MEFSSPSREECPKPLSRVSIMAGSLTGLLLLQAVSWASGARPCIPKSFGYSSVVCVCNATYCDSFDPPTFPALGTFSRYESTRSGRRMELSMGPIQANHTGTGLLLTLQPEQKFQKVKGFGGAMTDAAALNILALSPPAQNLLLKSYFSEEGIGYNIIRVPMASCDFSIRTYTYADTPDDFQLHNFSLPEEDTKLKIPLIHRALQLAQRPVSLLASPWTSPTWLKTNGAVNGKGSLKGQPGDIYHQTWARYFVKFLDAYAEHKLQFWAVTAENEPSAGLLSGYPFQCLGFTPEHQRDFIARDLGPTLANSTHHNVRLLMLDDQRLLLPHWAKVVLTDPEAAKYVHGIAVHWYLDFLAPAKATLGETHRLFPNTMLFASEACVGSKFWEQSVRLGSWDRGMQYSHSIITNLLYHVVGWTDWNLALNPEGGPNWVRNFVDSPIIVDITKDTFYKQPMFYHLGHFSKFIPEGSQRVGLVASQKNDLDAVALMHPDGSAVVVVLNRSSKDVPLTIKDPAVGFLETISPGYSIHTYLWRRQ

Regarding `O=C(c1cc(C(F)(F)F)cc(C(F)(F)F)c1)N1CCC2(CC1)CN(c1ccncc1)C2`, the activity change, negative = inhibition in assay [1] is 13% (inactive); in assay [5] it was 2.27% (inactive). Moreover, in [2], the Potency result is “inactive”. Moreover, the activity, negative = inhibition in assay [3] was 3.13% (inactive). Besides, the Potency in assay [4] is > 46 µM (inactive). Besides, the max response is -2.54% in assay [5] (setting [16]) and 0.518% in [5] (setting [17]). Moreover, the result in assay [6] was inactive.
Turning to `Cc1noc(C)c1-c1nc(N2CCOCC2)c2ccccc2n1`, the activity change, negative = inhibition in [1] was -9.5% (inactive); in assay [7], 16.1% (inactive); in [5] it was 2.85% (inactive). Further, the Potency in assay [2] was 0.316 µM (active); in [8] it was > 46 µM (inactive); in [4], > 46 µM (inactive); in assay [11] it was 6.31 µM (active). Further, in assay [3], the activity, negative = inhibition is 19.8% (inactive). In addition, the Potency entry in [9], in assay [10] and in [12] was “inactive” in each case. Also, the values for the max response in [5] (setting [16]) and in assay [5] (setting [17]) were 6.88% and 9.54%, respectively. For the same molecule, the outcome in assay [6] was inactive.
For `O=C(c1csnn1)N1CCC2(CCN(Cc3ccccc3)CC2)CC1`, the activity change, negative = inhibition in assay [1] was 13.9% (inactive); in [5], -4.6% (inactive). Also, the Potency result in [2], in [9] and in assay [10] was “inactive” throughout. Moreover, the activity, negative = inhibition in assay [3] is -0.255% (inactive). The Potency in assay [4] was > 46 µM (inactive). Further, the figures for the max response in [5] (setting [16]) and in assay [5] (setting [17]) were 4.52% and 1.17%, respectively. Also, the outcome in assay [6] was inactive.
In the case of `N#CCCn1c(=O)c(-c2cccs2)nc2cnc(N3CCNCC3)nc21`, the values for the Potency in assay [13], in assay [8] and in assay [4] were > 11.4 µM (inactive), > 9.22 µM (inactive) and > 46 µM (inactive), respectively. In addition, the Potency result in assay [9] and in [10] was “inactive” throughout. The activity change, negative = inhibition in assay [5] was -0.055% (inactive). Further, the max response in assay [5] (setting [16]) amounted to 5.4%; in assay [5] (setting [17]), 9.49%. The result in [6] was inactive.
As to `CC(=O)NCCNc1nc(-c2ccc(N(C)C)cc2)nc2ccccc12`, the activity change, negative = inhibition in assay [1] is 7.41% (inactive); in assay [7] it was -28.2% (inactive); in assay [5] it was 9.02% (inactive). The Potency in assay [2] was 3.16 µM (active); in [8] it was > 46 µM (inactive); in assay [4], > 46 µM (inactive). In addition, the Potency result in assay [9], in assay [10], in assay [12] and in assay [14] was “inactive” throughout. For the same molecule, the max response in [5] (setting [16]) was 13%; in assay [5] (setting [17]) it was 24.4%. For the same molecule, the outcome in assay [6] was inactive.
For `COc1ccc2[nH]cc(CCNc3ccnc(-c4cccc(NS(C)(=O)=O)c4)n3)c2c1`, the values for the activity change, negative = inhibition in assay [1] and in assay [5] were -8.22% (inactive) and 8.87% (inactive), respectively. Moreover, the Potency in assay [2] is 1.58 µM (active); in assay [8] it was > 46 µM (inactive); in assay [4] it was > 46 µM (inactive). Also, the activity, negative = inhibition in assay [3] was -27.4% (inactive). Also, the Potency result in assay [9], in [10], in [15] and in assay [14] was “inactive” in each case. Also, the max response is -1.88% in assay [5] (setting [16]) and 5.22% in [5] (setting [17]). The outcome in [6] was inactive.
As to `O=c1c(-c2ccc(F)cc2)nc2cnc(N3CCOCC3)nc2n1-c1ccccc1`, the values for the Potency in assay [13], in assay [8] and in assay [4] were > 11.4 µM (inactive), > 9.22 µM (inactive) and > 46 µM (inactive), respectively. In addition, in assay [9], the Potency entry is “inactive”. Also, the activity change, negative = inhibition in assay [5] was -4.64% (inactive). Besides, the max response in assay [5] (setting [16]) was 7.89%; in assay [5] (setting [17]), 5.39%. Moreover, the result in assay [6] was inactive.
Regarding `Cn1cccc1C(=O)N1CCC2(CCCN(Cc3ccncc3)C2)CC1`, the activity change, negative = inhibition in [1] was -7.26% (inactive); in assay [5], 7.27% (inactive). Also, the figures for the Potency in assay [2] and in assay [4] were 15.8 µM (active) and > 46 µM (inactive), respectively. Further, the activity, negative = inhibition in assay [3] was 7.75% (inactive). Besides, the Potency result in [9], in assay [10] and in assay [12] was “inactive” throughout. Moreover, the max response in assay [5] (setting [16]) is 1.45%; in assay [5] (setting [17]), 14.6%. Moreover, in assay [6], the outcome was inactive.

These data come from PubChem BioAssay (NCATS).
